Measurements: PubChem BioAssay AID1159580 (chemical genetic matrix, 2015)
The whole screen tested about 5,500 compounds, of which about 2,000 (36%) were called active. About 18% were inconclusive and are not listed. No stated cut-off is given here; in the data, active means normalized growth mostly below about 0.91 (no sharp cut-off); inconclusive means no clear call, values can overlap the other calls; inactive means mostly above about 0.92. The list shows a part of the results.

Experiment: chemical genetic growth profiling, strain panel (AID 1159580);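 further: tested at 20 µM; growth read once vehicle control cultures reached saturation at 30 °C; 1 = growth at the plate median or of vehicle wells; lower values mean less growth of the strain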
Settings: growth OD

Measured: normalized growth

CN(C)C1C(=O)C(C(N)=O)=C(O)C2(O)C(=O)C3=C(O)c4c(O)ccc(Cl)c4C(C)(O)C3CC12 (stereo unspecified)
inactive: S. cerevisiae deletion strains, locus YAL013W, strain DEP1, hits give low values 1 | S. cerevisiae deletion strains, locus YBR021W, strain FUR4, hits give low values 0.979 | S. cerevisiae deletion strains, locus YBR229C, strain ROT2, hits give low values 0.991 | S. cerevisiae deletion strains, locus YCL029C, strain bik1, hits give low values 0.975 | S. cerevisiae deletion strains, locus YDL035C, strain GPR1, hits give low values 1.01 | S. cerevisiae deletion strains, locus YDL074C, strain BRE1, hits give low values 1.06 | S. cerevisiae deletion strains, locus YDL101C, strain DUN1, hits give low values 0.995 | S. cerevisiae deletion strains, locus YDL134C, strain PPH21, hits give low values 0.992 | S. cerevisiae deletion strains, locus YDL185W, strain tfp1, hits give low values 0.993 | S. cerevisiae deletion strains, locus YDL192W, strain arf1, hits give low values 0.99 | S. cerevisiae deletion strains, locus YDR101C, strain arx1, hits give low values 0.997 | S. cerevisiae deletion strains, locus YDR150W, strain NUM1, hits give low values 0.992 | S. cerevisiae deletion strains, locus YDR162C, strain NBP2, hits give low values 1.01 | S. cerevisiae deletion strains, locus YDR318W, strain mcm21, hits give low values 0.99 | S. cerevisiae deletion strains, locus YDR388W, hits give low values 0.991 | S. cerevisiae deletion strains, locus YDR502C, strain sam2, hits give low values 0.993 | S. cerevisiae deletion strains, locus YEL061C, strain CIN8, hits give low values 0.999 | S. cerevisiae deletion strains, locus YER110C, hits give low values 0.984 | S. cerevisiae deletion strains, locus YER155C, strain BEM2, hits give low values 0.997 | S. cerevisiae deletion strains, locus YER167W, strain BCK2, hits give low values 0.988 | S. cerevisiae deletion strains, locus YGL078C, strain dbp3, hits give low values 0.99 | S. cerevisiae deletion strains, locus YGL086W, strain mad1, hits give low values 0.982 | S. cerevisiae deletion strains, locus YGL248W, strain PDE1, hits give low values 0.985 | S. cerevisiae deletion strains, locus YGR078C, strain PAC10, hits give low values 1.02 | S. cerevisiae deletion strains, locus YGR135W, strain pre9, hits give low values 1.01 | S. cerevisiae deletion strains, locus YGR229C, strain SMI1, hits give low values 1.04 | S. cerevisiae deletion strains, locus YGR252W, strain gcn5, hits give low values 0.948 | S. cerevisiae deletion strains, locus YHR030C, strain SLT2, hits give low values 0.99 | S. cerevisiae deletion strains, locus YHR079C, strain IRE1 (second series), hits give low values 0.979 | S. cerevisiae deletion strains, locus YHR094C, strain hxt1, hits give low values 0.991 | S. cerevisiae deletion strains, locus YHR129C, strain ARP1, hits give low values 0.994 | S. cerevisiae deletion strains, locus YHR200W, strain rpn10, hits give low values 0.98 | S. cerevisiae deletion strains, locus YIL066C, strain RNR3, hits give low values 0.993 | S. cerevisiae deletion strains, locus YIL073C, strain SPO22, hits give low values 0.96 | S. cerevisiae deletion strains, locus YIL125W, strain kgd1, hits give low values 1 | S. cerevisiae deletion strains, locus YIR030C, strain dcg1, hits give low values 0.986 | S. cerevisiae deletion strains, locus YJL095W, strain BCK1, hits give low values 1.03 | S. cerevisiae deletion strains, locus YJL134W, strain LCB3, hits give low values 0.991 | S. cerevisiae deletion strains, locus YJL168C, strain set2, hits give low values 0.991 | S. cerevisiae deletion strains, locus YJL187C, strain SWE1 (second series), hits give low values 0.996 | S. cerevisiae deletion strains, locus YJR043C, strain POL32, hits give low values 0.984 | S. cerevisiae deletion strains, locus YJR075W, strain HOC1, hits give low values 1.01 | S. cerevisiae deletion strains, locus YKL009W, strain mrt4, hits give low values 0.964 | S. cerevisiae deletion strains, locus YKL068W, hits give low values 0.996 | S. cerevisiae deletion strains, locus YKL085W, strain MDH1 (second series), hits give low values 0.984 | S. cerevisiae deletion strains, locus YKL085W, strain MDH1, hits give low values 0.984 | S. cerevisiae deletion strains, locus YKL190W, strain CNB1, hits give low values 1 | S. cerevisiae deletion strains, locus YKR001C, strain vps1, hits give low values 0.985 | S. cerevisiae deletion strains, locus YLR039C, strain RIC1, hits give low values 0.964 | S. cerevisiae deletion strains, locus YLR058C, strain SHM2, hits give low values 0.991 | S. cerevisiae deletion strains, locus YLR102C, strain apc9, hits give low values 0.985 | S. cerevisiae deletion strains, locus YLR262C, strain YPT6, hits give low values 0.985 | S. cerevisiae deletion strains, locus YLR268W, strain sec22, hits give low values 0.999 | S. cerevisiae deletion strains, locus YLR330W, strain CHS5, hits give low values 0.991 | S. cerevisiae deletion strains, locus YLR342W, strain FKS1 (second series), hits give low values 0.932 | S. cerevisiae deletion strains, locus YLR371W, strain rom2, hits give low values 0.979 | S. cerevisiae deletion strains, locus YLR418C, strain cdc73, hits give low values 1.02 | S. cerevisiae deletion strains, locus YML016C, strain PPZ1, hits give low values 0.986 | S. cerevisiae deletion strains, locus YML032C, strain rad52, hits give low values 0.98 | S. cerevisiae deletion strains, locus YML124C, strain tub3, hits give low values 0.989 | S. cerevisiae deletion strains, locus YMR078C, strain ctf18, hits give low values 0.983 | S. cerevisiae deletion strains, locus YMR223W, strain ubp8, hits give low values 0.97 | S. cerevisiae deletion strains, locus YMR263W, strain SAP30, hits give low values 1.02 | S. cerevisiae deletion strains, locus YMR307W, strain GAS1, hits give low values 0.937 | S. cerevisiae deletion strains, locus YNL067W, strain RPL9B, hits give low values 1.03 | S. cerevisiae deletion strains, locus YNL128W, strain TEP1, hits give low values 1.02 | S. cerevisiae deletion strains, locus YNL153C, strain GIM3, hits give low values 1.01 | S. cerevisiae deletion strains, locus YNL233W, strain BNI4, hits give low values 0.999 | S. cerevisiae deletion strains, locus YNL250W, strain rad50, hits give low values 1 | S. cerevisiae deletion strains, locus YNL271C, strain bni1, hits give low values 0.998 | S. cerevisiae deletion strains, locus YNL298W, strain CLA4, hits give low values 0.994 | S. cerevisiae deletion strains, locus YNL307C, strain MCK1, hits give low values 0.976 | S. cerevisiae deletion strains, locus YNL322C, strain KRE1, hits give low values 1 | S. cerevisiae deletion strains, locus YNR052C, strain pop2, hits give low values 0.974 | S. cerevisiae deletion strains, locus YOL006C, strain TOP1, hits give low values 1.09 | S. cerevisiae deletion strains, locus YOL012C, strain htz1 0.811 | S. cerevisiae deletion strains, locus YOL147C, strain pex11, hits give low values 0.992 | S. cerevisiae deletion strains, locus YOR061W, strain CKA2, hits give low values 0.997 | S. cerevisiae deletion strains, locus YOR069W, strain VPS5, hits give low values 0.993 | S. cerevisiae deletion strains, locus YOR136W, strain idh2, hits give low values 0.992 | S. cerevisiae deletion strains, locus YOR144C, strain elg1, hits give low values 0.985 | S. cerevisiae deletion strains, locus YOR184W, strain ser1, hits give low values 0.973 | S. cerevisiae deletion strains, locus YOR316C, strain cot1, hits give low values 0.971 | S. cerevisiae deletion strains, locus YPL055C, strain LGE1, hits give low values 1.04 | S. cerevisiae deletion strains, locus YPL241C, strain CIN2, hits give low values 0.997 | S. cerevisiae deletion strains, locus YPR119W, strain clb2, hits give low values 0.998 | S. cerevisiae deletion strains, locus YPR141C, strain kar3, hits give low values 1 | S. cerevisiae deletion strains, locus YPR163C, strain tif3, hits give low values 0.991 | S. cerevisiae deletion strains, locus YPR167C, strain met16, hits give low values 0.992 | S. cerevisiae deletion strains, strain wtn01, hits give low values 0.988 | S. cerevisiae strains, strain wild type, hits give low values 1
